Measured values published in PubChem BioAssay (NCATS).
Results filed as inconclusive are left out. The source made the active and inactive calls. The call rests on the fitted dose curve; in most records, active means well fitted curve in the direction sought with a large enough effect; inconclusive means small, poorly fitted or top-dose-only effect, or another doubt; inactive means no such curve, though single readings can be large; an effect the other way counts as inactive or inconclusive.

Experiments:
[1] = qHTS of pediatric cancer cell lines to identify multiple opportunities for drug repurposing: Primary screen for NB-EBc1 cells (AID 1347095)
Procedure, shortened: (§1)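 Following a 5-hour attachment period, cells at 500-1,000/well received compounds and were cultured for 48 hours. CellTiter-Glo was added and luminescence read to estimate viable, metabolically active cells.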

[2] = qHTS of pediatric cancer cell lines to identify multiple opportunities for drug repurposing: Primary screen for U-2 OS cells (AID 1347096); further: nearly all actives have a fitted effect of over 50% in size
Procedure, shortened: (§2)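 Cells (500-1,000/well) rested 5 h, then received compounds for 48 h; metabolically active cells were measured by CellTiter-Glo luminescence. Final concentrations spanned up to 46 µM (MIPE, 11-point) or 0.59 nM-46 µM (NPC, 8-point) in primary screens, 11-point in follow-ups.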

[3] = qHTS of pediatric cancer cell lines to identify multiple opportunities for drug repurposing: Primary screen for Saos-2 cells (AID 1347097); further: nearly all actives have a fitted effect of over 40% in size
Procedure, shortened: as §1

[4] = qHTS of pediatric cancer cell lines to identify multiple opportunities for drug repurposing: Primary screen for SK-N-SH cells (AID 1347098); further: nearly all actives have a fitted effect of over 65% in size
Procedure, shortened: as §2

[5] = qHTS of pediatric cancer cell lines to identify multiple opportunities for drug repurposing: Primary screen for NB1643 cells (AID 1347099); further: nearly all actives have a fitted effect of over 50% in size
Procedure, shortened: as §1

[6] = qHTS of pediatric cancer cell lines to identify multiple opportunities for drug repurposing: Primary screen for LAN-5 cells (AID 1347100)
Procedure, shortened: as §2

[7] = qHTS of pediatric cancer cell lines to identify multiple opportunities for drug repurposing: Primary screen for BT-12 cells (AID 1347101); further: nearly all actives have a fitted effect of over 25% in size
Procedure, shortened: as §2

[8] = qHTS of pediatric cancer cell lines to identify multiple opportunities for drug repurposing: Primary screen for Rh18 cells (AID 1347102); further: nearly all actives have a fitted effect of over 65% in size
Procedure, shortened: as §2

[9] = qHTS of pediatric cancer cell lines to identify multiple opportunities for drug repurposing: Primary screen for OHS-50 cells (AID 1347103); further: nearly all actives have a fitted effect of over 40% in size
Procedure, shortened: as §2

[10] = qHTS of pediatric cancer cell lines to identify multiple opportunities for drug repurposing: Primary screen for RD cells (AID 1347104); further: nearly all actives have a fitted effect of over 55% in size
Procedure, shortened: as §1

Measured: Potency
Potency means the concentration at half of the fitted maximal effect.

CSCC[C@@H](NC(=O)[C@@H](Cc1ccccc1)NC(=O)CNC(=O)CNC(=O)[C@@H](N)Cc1ccc(O)cc1)C(=O)O
inactive: [1] | [2] | [3] | [4] | [5] | [6] | [7] | [8] | [9] | [10]

O=C(O)COc1ccccc1
inactive: [1] | [2] | [3] | [4] | [5] | [6] | [7] | [8] | [9] | [10]

CS(=O)(=O)c1ccc(C(=O)C2C(=O)CCCC2=O)c([N+](=O)[O-])c1
inactive: [1] | [2] | [3] | [4] | [6] | [7] | [8] | [9]
active: [5] 0.001 µM

O=C1CCC[C@@H]2[C@H]3CCCN4CCC[C@@H](CN12)[C@@H]34
inactive: [1] | [2] | [3] | [4] | [5] | [6] | [7] | [8] | [9] | [10]

CCN1CCN(C(=O)Cc2ccc(Nc3ncc(F)c(Nc4ccc(C(=O)Nc5ccccc5Cl)cc4)n3)cc2)CC1
active: [1] 5.26 µM | [2] 7.43 µM | [3] 4.69 µM | [4] 21.5 µM | [5] 5.9 µM | [6] 0.469 µM | [7] 19.3 µM | [8] 8.33 µM | [9] 4.32 µM | [10] 13.2 µM

O=C(O)c1cc(Oc2ccc(C(F)(F)F)cc2Cl)ccc1[N+](=O)[O-]
inactive: [1] | [2] | [3] | [4] | [5] | [6] | [7] | [8] | [9] | [10]

COCC1(CO)C(=O)C2CCN1CC2 (stereo unspecified)
active: [1] 0.264 µM | [3] 8.33 µM | [4] 1.08 µM | [5] 5.9 µM | [6] 0.833 µM | [7] 21.7 µM | [9] 3.85 µM
inactive: [2] | [8] | [10]

CC(C)(O)C=CC(=O)[C@](C)(O)[C@H]1[C@H](O)C[C@]2(C)[C@@H]3CC=C4[C@@H](C=C(O)C(=O)C4(C)C)[C@]3(C)C(=O)C[C@@]12C
active: [1] 0.332 µM | [2] 0.148 µM | [3] 0.105 µM | [4] 0.152 µM | [5] 0.0372 µM | [6] 0.0743 µM | [7] 0.243 µM | [8] 0.0526 µM | [9] 0.137 µM | [10] 0.166 µM

COCCOCCO
inactive: [1] | [2] | [3] | [4] | [5] | [6] | [7] | [8] | [9] | [10]

Nc1ccc([N+](=O)[O-])cc1
inactive: [1] | [2] | [3] | [4] | [5] | [6] | [7] | [8]

CC[C@@H]1[C@@H](C)O[C@@](O)([C@@H](C)[C@H](O)[C@H](C)[C@H]2OC(=O)C=CC=C[C@@H](C)[C@@H]([C@@H](C)[C@@H](O)[C@H](C)[C@@]3(O)C[C@H](O[C@H]4C[C@H](O)[C@H](O)[C@H](C)O4)[C@H](CC)[C@@H](C)O3)OC(=O)C=CC=C[C@@H]2C)C[C@H]1O[C@H]1C[C@H](O)[C@H](O)[C@H](C)O1
active: [1] 0.418 µM | [2] 0.935 µM | [3] 0.372 µM | [4] 21.5 µM | [5] 0.833 µM | [6] 0.372 µM | [7] 0.863 µM | [8] 0.59 µM | [9] 0.306 µM | [10] 0.264 µM

O=S(=O)(O)C(F)(F)C(F)(F)C(F)(F)C(F)(F)C(F)(F)C(F)(F)C(F)(F)C(F)(F)F
inactive: [1] | [2] | [3] | [4] | [5] | [6] | [7] | [8] | [9] | [10]

CCC(=O)O[C@@H]1C=C2CCC3C(CCC4(C)C3CC[C@@H]4OC(=O)CC)C2CC1 (stereo partly specified)
inactive: [1] | [2] | [3] | [4] | [5] | [6] | [7] | [8] | [9] | [10]

COC(C)(C)CCCC(C)C/C=C/C(C)=C/C(=O)OC(C)C (stereo unspecified)
inactive: [1] | [2] | [3] | [4] | [5] | [6] | [7] | [8] | [9] | [10]

CC(=Cc1csc(C)n1)[C@@H]1C[C@H]2O[C@]2(C)CCC[C@H](C)[C@@H](O)[C@@H](C)C(=O)C(C)(C)[C@@H](O)CC(=O)O1
inactive: [2] | [4] | [5] | [7] | [8]
active: [1] 0.0166 µM | [3] 0.001 µM | [6] 0.001 µM | [9] 0.001 µM

CCc1c(C(=O)C(N)=O)c2c(OCC(=O)O)cccc2n1Cc1ccccc1
inactive: [1] | [2] | [3] | [4] | [5] | [6] | [7] | [8] | [9] | [10]

COc1cccc2c1[C@]13CCN(CC4CC4)[C@H](C2)[C@]1(OC)CCC(=O)C3
inactive: [1] | [2] | [3] | [4] | [5] | [6] | [7] | [8] | [9] | [10]

CC1=C(C(=O)O)N2C(=O)[C@@H](N)[C@H]2SC1
inactive: [1] | [2] | [3] | [4] | [5] | [6] | [7] | [8] | [9] | [10]

COC(=O)[C@@H](N)CCCN=C(N)N[N+](=O)[O-]
inactive: [1] | [2] | [3] | [6] | [7] | [8]
active: [4] 6.07 µM | [5] 9.35 µM

NC1CC1c1ccccc1 (stereo unspecified)
inactive: [1] | [2] | [3] | [4] | [5] | [6] | [7] | [8] | [9] | [10]

Oc1ccc2c3c1O[C@H]1c4[nH]c5c(c4C[C@@]4(O)[C@@H](C2)N(CC2CC2)CC[C@]314)C[C@@]1(O)[C@H]2Cc3ccc(O)c4c3[C@@]1(CCN2CC1CC1)[C@H]5O4
inactive: [1] | [2] | [3] | [4] | [5] | [6] | [7] | [8] | [9] | [10]

CC(C)N[C@@H]1CCn2c(=O)[nH]c3cccc(c32)[C@@H]1O
inactive: [1]
active: [2] 11.8 µM | [3] 5.26 µM | [4] 8.57 µM | [5] 4.18 µM | [6] 0.743 µM | [7] 3.06 µM | [8] 4.69 µM | [9] 1.37 µM | [10] 3.72 µM

CC=C(C)C(=O)O[C@H]1C(C)=C2[C@@H]3OC(=O)[C@@](C)(O)[C@@]3(O)[C@@H](OC(=O)CCC)C[C@](C)(OC(C)=O)[C@@H]2[C@@H]1OC(=O)CCCCCCC
active: [1] 0.118 µM | [2] 0.296 µM | [3] 0.0743 µM | [4] 0.136 µM | [5] 0.0662 µM | [6] 0.0418 µM | [7] 0.0485 µM | [8] 0.0132 µM | [9] 0.0172 µM | [10] 0.0209 µM

Fc1cc(Br)ccc1CBr
inactive: [1] | [2] | [3] | [4] | [5] | [6] | [7] | [8] | [9] | [10]

C1CCC(NC2CCCCC2)CC1
inactive: [1] | [2] | [3] | [4] | [5] | [6] | [7] | [8] | [9] | [10]

C[C@H]1CCCC=CC2C[C@H](O)C[C@@H]2[C@H](O)C=CC(=O)O1 (stereo partly specified)
active: [1] 0.001 µM | [2] 0.001 µM | [3] 3.72 µM | [4] 0.001 µM | [5] 0.001 µM | [6] 0.001 µM | [7] 0.001 µM | [8] 0.001 µM | [9] 0.001 µM | [10] 0.001 µM

Cc1cc(O)ccc1Cl
inactive: [1] | [2] | [3] | [4] | [5] | [6] | [7] | [8] | [9] | [10]

C[C@]12COC(=O)C[C@@H]1CC[C@@H]1[C@H]2CC[C@@]2(C)[C@H]1CC[C@]2(C)O
inactive: [1] | [2] | [3] | [4] | [5] | [6] | [7] | [8] | [9] | [10]

C[C@H]([C@H](O)CCC(C)(C)O)[C@H]1CC[C@@]2(O)C3=CC(=O)[C@@H]4C[C@@H](O)[C@@H](O)C[C@]4(C)[C@@H]3CC[C@]12C
inactive: [1] | [2] | [3] | [4] | [5] | [6] | [7] | [8] | [9] | [10]

C=CCON=C(C[C@H]1O[C@@H]2O[C@]3(C)CC[C@@H]4[C@H](C)CC[C@@H]([C@H]1C)[C@@]24OO3)[C@H]1O[C@@H]2O[C@]3(C)CC[C@H]4[C@H](C)CC[C@@H]([C@@H]1C)[C@@]24OO3
active: [1] 0.372 µM | [5] 0.833 µM | [6] 0.469 µM | [7] 0.344 µM
inactive: [2] | [3] | [4]

C[C@@H]1CC[C@@]2(OC1)O[C@H]1C[C@H]3[C@@H]4CC=C5C[C@@H](O[C@@H]6O[C@H](CO)[C@@H](O[C@@H]7O[C@@H](C)[C@H](O)[C@@H](O)[C@@H]7O)[C@H](O)[C@@H]6O[C@@H]6O[C@@H](C)[C@H](O)[C@@H](O)[C@@H]6O)CC[C@]5(C)[C@@H]4CC[C@]3(C)[C@@H]1[C@H]2C
active: [1] 4.69 µM | [2] 9.35 µM | [3] 5.9 µM | [4] 12.1 µM | [5] 5.9 µM | [6] 3.72 µM | [7] 6.85 µM | [8] 4.18 µM | [9] 4.32 µM | [10] 5.9 µM

CC(C)N(CCNC(=O)CN1CCCC1=O)C(C)C
inactive: [1] | [2] | [3] | [4] | [5] | [6] | [7] | [8] | [9] | [10]

C[C@@]12OC(=O)[C@]1([C@@H](O)[C@@H]1C=CCCC1)NC(=O)[C@H]2CCCl
active: [1] 0.0105 µM | [2] 0.235 µM | [3] 0.0372 µM | [4] 0.171 µM | [5] 0.0743 µM | [6] 0.0526 µM | [7] 0.137 µM | [8] 0.0526 µM | [9] 0.0685 µM | [10] 0.0526 µM

CN[C@@H](C)[C@H](O)c1ccccc1
inactive: [1] | [2] | [3] | [4] | [5] | [6] | [7] | [8] | [9] | [10]

CCOC(=O)c1cncn1[C@H](C)c1ccccc1
inactive: [1] | [2] | [3] | [4] | [5] | [6] | [7] | [8] | [9] | [10]
